Columns and labels:
Conditions in all cases: concentration: 1 μM,replicates: in singlicate; n = 1
[1] = tested on: STK36
[2] = tested on: STK39
[3] = tested on: SYK
[4] = tested on: SgK110
[5] = tested on: T1, TAK1
T1 construct: gene MAP3K7

[6] = tested on: TAOK1
[7] = tested on: TAOK2
[8] = tested on: TAOK3
[9] = tested on: TBK1
[10] = tested on: TEC
[11] = tested on: TESK1
[12] = tested on: TGFBR1
[13] = tested on: TGFBR2
[14] = tested on: TIE1
[15] = tested on: T2, TIE2
T2 construct: gene TEK

[16] = tested on: TLK1
[17] = tested on: TLK2
[18] = tested on: TNIK
[19] = tested on: TNK1
[20] = tested on: TNK2
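Note: KINOMEscan kinase panel screen.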

Row | SMILES | %Inh [1] [%] | %Inh [2] [%] | %Inh [3] [%] | %Inh [4] [%] | %Inh [5] [%] | %Inh [6] [%] | %Inh [7] [%] | %Inh [8] [%] | %Inh [9] [%] | %Inh [10] [%] | %Inh [11] [%] | %Inh [12] [%] | %Inh [13] [%] | %Inh [14] [%] | %Inh [15] [%] | %Inh [16] [%] | %Inh [17] [%] | %Inh [18] [%] | %Inh [19] [%] | %Inh [20] [%]
1 | CCOC(=O)N1CCC(n2cnc(-c3ccc(F)cc3)c2-c2ccnc(N)n2)CC1 [SB-219952] | 47 | 46 | 13 | 0 | 42 | 0 | 3 | 0 | 16 | 0 | 12 | 23 | 10 | 12 | 10 | 26 | 2 | 32 | 21 | 12
2 | C[C@@H]1CNc2c(sc3ccc4nc(-c5ccc(O)cc5)ccc4c23)C(=O)N1 | 5 | 6 | 0 | 0 | 44 | 86 | 0 | 0 | 8 | 5 | 8 | 1 | 60 | 0 | 25 | 24 | 0 | 42 | 14 | 0
3 | C[C@@H](Oc1cc(-n2cnc3cc(-c4ccncc4)ccc32)sc1C(N)=O)c1ccccc1Cl [GSK479719] | 0 | 6 | 52 | 0 | 0 | 0 | 0 | 0 | 0 | 7 | 0 | 1 | 0 | 84 | 27 | 0 | 0 | 11 | 20 | 37
4 | O=C(Nc1ccc(Oc2ccc3nc(NC(=O)C4CC4)cn3n2)c(F)c1)c1cccn(-c2ccccc2)c1=O | 1 | 0 | 30 | 0 | 0 | 0 | 0 | 0 | 54 | 44 | 17 | 9 | 9 | 92.2 | 90.1 | 0 | 0 | 34 | 59 | 0
5 | C[C@@H]1CNc2c(sc3ccc4nc(-c5ccncc5)ccc4c23)C(=O)N1 | 6 | 0 | 11 | 0 | 62 | 75 | 0 | 0 | 9 | 0 | 0 | 0 | 48 | 0 | 0 | 0 | 0 | 0 | 22 | 0
6 | COc1cccc(OC)c1C(=O)Nc1cccc(-c2nn3ccccc3c2-c2ccnc(Nc3cccc(F)c3)n2)c1 [GSK361065] | 92 | 11 | 3 | 16 | 16 | 62 | 15 | 60 | 61 | 26 | 1 | 0 | 17 | 19 | 12 | 19 | 0 | 6 | 31 | 29
7 | COc1cc2c(Nc3ccc(NC(=O)c4ccccc4)cc3)ncnc2cc1OCCCN1CCOCC1 [GSK301329] | 0 | 0 | 7 | 0 | 0 | 0 | 0 | 0 | 0 | 0 | 37 | 0 | 0 | 24 | 0 | 0 | 0 | 0 | 56 | 66
8 | Cc1n[nH]c2cc(Nc3ccnc(Nc4cccc(CN5CCOCC5)c4)n3)ccc12 [GW682569] | 9 | 16 | 34 | 0 | 57 | 0 | 0 | 0 | 63 | 0 | 27 | 54 | 84 | 45 | 2 | 9 | 2 | 25 | 33 | 10
9 | CCN1CCN(CCCC(=O)Nc2n[nH]c3nc(-c4ccc(O)cc4)c(Br)cc23)CC1 [SB-731579] | 0 | 0 | 0 | 0 | 11 | 53 | 65 | 66 | 0 | 0 | 0 | 0 | 0 | 19 | 0 | 8 | 0 | 7 | 34 | 0
10 | Cn1ccc2ncnc(Oc3ccc(NC(=O)Nc4cccc(C(F)(F)F)c4)c(Cl)c3)c21 | 0 | 0 | 1 | 0 | 31 | 0 | 23 | 0 | 15 | 0 | 0 | 17 | 0 | 85 | 94.8 | 74 | 0 | 18 | 6 | 0
11 | COc1cc(Nc2nccc(N3CCC(NC(=O)c4cccc(C#N)c4)C3)n2)cc(OC)c1OC (stereo not shown) [GSK1379751] | 0 | 0 | 0 | 0 | 0 | 0 | 0 | 0 | 10 | 0 | 19 | 4 | 0 | 32 | 0 | 4 | 0 | 0 | 98.9 | 10
12 | O=c1[nH]cc(-c2ccc(O)cc2)c2sc(-c3ccncc3)cc12 [GSK1033723] | 26 | 6 | 26 | 0 | 11 | 14 | 0 | 0 | 19 | 0 | 0 | 0 | 0 | 0 | 89 | 6 | 0 | 4 | 0 | 5
13 | CN(c1cccc(CNc2nc(Nc3ccc4c(c3)CC(=O)N4)ncc2C(F)(F)F)c1)S(C)(=O)=O | 20 | 0 | 37 | 0 | 43 | 0 | 16 | 0 | 70 | 0 | 0 | 0 | 0 | 75 | 42 | 16 | 3 | 75 | 57 | 67
14 | Cc1cccc2c(-c3ccncc3)c(-c3ccc(F)cc3)nn12.Cl [GW461487] | 24 | 12 | 25 | 0 | 0 | 1 | 0 | 5 | 16 | 0 | 0 | 8 | 0 | 0 | 0 | 10 | 2 | 7 | 0 | 9
15 | Nc1nccc(-c2ccc3c(N)n[nH]c3c2)n1 [GSK1034945] | 0 | 1 | 0 | 0 | 8 | 62 | 0 | 0 | 20 | 13 | 2 |  | 0 | 0 | 0 | 14 | 0 | 2 | 0 | 5
16 | Cc1ccc(Nc2ccnc(Nc3ccc4c(c3)CS(=O)(=O)C4)n2)cc1O.Cl [GW579362] | 92.2 | 17 | 93.2 | 0 | 99.5 | 81 | 30 | 47 | 90 | 83 | 53 | 82 | 99.4 | 88 | 56 | 30 | 35 | 68 | 85 | 80
17 | Cn1ccc2ncnc(Oc3ccc(NC(=O)Nc4ccnc(C(F)(F)F)c4)c(Cl)c3)c21 | 0 | 0 | 0 | 47 | 2 | 0 | 0 | 0 | 0 | 0 | 0 | 0 | 53 | 76 | 11 | 6 | 0 | 0 | 0 | 0
18 | COc1cccc(C2=C(Nc3cccc(Cl)c3)C(=O)NC2=O)c1 [SB-341556] | 0 | 8 | 3 | 0 | 3 | 21 | 0 | 23 | 2 | 0 | 17 | 12 | 0 | 4 | 0 | 38 | 29 | 0 | 32 | 15
19 | Cc1cccc(-c2nc(Nc3ccncc3)c3sccc3n2)n1 [GW869641] | 24 | 0 | 20 | 15 | 44 | 45 | 7 | 38 | 31 | 0 | 10 |  | 95.6 | 43 | 38 | 0 | 9 | 55 | 26 | 0
20 | CNC(=O)c1ccccc1Nc1nc(Nc2cccc(CS(C)(=O)=O)c2)ncc1C.O=CO [GSK1520489] | 65 | 15 | 70 | 100 | 96 | 72 | 15 | 52 | 44 | 99.9 | 64 | 81 | 37 | 95 | 95 | 22 | 0 | 62 | 100 | 98.9
21 | CN(c1ccc2c(c1)nc(NCc1ccc(F)cc1)n2C)c1ccnc(Nc2ccc(CS(C)(=O)=O)cc2)n1.Cl [GW813244] | 7 | 0 | 73 | 8 | 19 | 0 | 61 | 3 | 54 | 25 | 4 | 0 | 2 | 92.2 | 37 | 15 | 10 | 22 | 43 | 0
